# PubChem BioAssay AID1014 (NMMLSC, 2008)
# The source made the active and inactive calls. Rule as the data show it: active = inhibition of mean fluorescence above about 33%; inactive = the rest.
# Experiment: blockers of bacterial quorum-sensing reporter fluorescence – flow cytometry, SAR analogs, SAR follow-up (AID 1014);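 also: Staphylococcus aureus RN6390 with RNAIII-GFP reporter stimulated by AIP; bacteria incubated with compound for 3 hours at 37 °C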
# Details: at 20 µM, stronger effect = higher value; inhibition of percent positive cells: measured here: percent reporter-positive cells
Compound,inhibition of percent positive cells [%],inhibition of mean fluorescence
CC1CCCN(CCC(=O)Nc2ccc3c(c2)OCO3)C1 (stereo unspecified),-1.5,-15.3% (inactive)
CCc1ccc(Nc2nc3c(S(=O)(=O)c4ccc(C(C)C)cc4)nnn3c3ccccc23)cc1,-1.1,6.9% (inactive)
O=C(NCCN1CCN(c2ccccc2F)CC1)c1ccc2c(Cl)c3c(nc2c1)CCCC3,-0.2,4.8% (inactive)
